Legend:
Conditions in all cases: concentration: 1 μM, replicates: in singlicate; n = 1
CSNK1G1 = test system: CSNK1G1
CSNK1G2 = test system: CSNK1G2
CSNK1G3 = test system: CSNK1G3
CSNK2A1 = test system: CSNK2A1
CSNK2A2 = test system: CSNK2A2
CTK = test system: T1, CTK
T1 construct: gene MATK

DAPK1 = test system: DAPK1
DAPK2 = test system: DAPK2
DAPK3 = test system: DAPK3
DCAMKL1 = test system: T2, DCAMKL1
T2 construct: gene DCLK1

DCAMKL2 = test system: T3, DCAMKL2
T3 construct: gene DCLK2

DCAMKL3 = test system: T4, DCAMKL3
T4 construct: gene DCLK3

DDR1 = test system: DDR1
DDR2 = test system: DDR2
DLK = test system: T5, DLK
T5 construct: gene MAP3K12

DMPK2 = test system: T6, DMPK2
T6 construct: gene CDC42BPG

DMPK = test system: DMPK
DRAK1 = test system: T7, DRAK1
T7 construct: gene STK17A

DRAK2 = test system: T8, DRAK2
T8 construct: gene STK17B

DYRK1A = test system: DYRK1A
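Further: KINOMEscan kinase panel screen.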

SMILES	%Inh (CSNK1G1) [%]	%Inh (CSNK1G2) [%]	%Inh (CSNK1G3) [%]	%Inh (CSNK2A1) [%]	%Inh (CSNK2A2) [%]	%Inh (CTK) [%]	%Inh (DAPK1) [%]	%Inh (DAPK2) [%]	%Inh (DAPK3) [%]	%Inh (DCAMKL1) [%]	%Inh (DCAMKL2) [%]	%Inh (DCAMKL3) [%]	%Inh (DDR1) [%]	%Inh (DDR2) [%]	%Inh (DLK) [%]	%Inh (DMPK2) [%]	%Inh (DMPK) [%]	%Inh (DRAK1) [%]	%Inh (DRAK2) [%]	%Inh (DYRK1A) [%]
CN(c1ccc2c(c1)nc(NCc1ccccc1)n2C)c1ccnc(Nc2ccc(CS(C)(=O)=O)cc2)n1.Cl [GW811603]	0	4	0	16	8	5	13	0	0	0	0	99.4	99.5	100	14	0	9	0	0	5
CSc1ccc(NC2=C(c3ccc(Cl)cc3)C(=O)NC2=O)cc1 [SB-317658]	0	15	0	0	25	19	0	0	0	0	2	12	0	5	0	10	8	12	0	1
Cc1ccc(NC(=O)c2cccc(N3CCCCC3)c2)cc1-c1ccc(C(=O)NCC2CC2)cc1 [GSK1917008]	8	0	24	29	10	17	0	0	29	16	19	0	100	64	8	100	3	0	9	27
CN(c1ccc(NC(=O)Nc2cccc(Cl)c2)cc1)c1ccnc(N)n1.Cl [GW830707]	12	0	0	0	0	13	0	0	0	0	0	4	97.7	99.3	0	0	4	0	17	0
COc1ccc(NC(=O)c2ccoc2)cc1-c1ccc(C(=O)NCC2CC2)cc1 [GW810437]	0	0	0	0	0	15	0	17	13	0	17	12	0	50	0	0	1	6	7	0
Nc1ncc(-c2ccc3nccc(-c4ccncc4)c3c2)cc1S(=O)(=O)N1CCCCC1 [GSK1693850]	0	18	33	2	0	0	11	26	30	15	0	0	2	12	42	15	0	0	5	8
CN(C)CCNS(=O)(=O)c1ccc(-c2ccnc3[nH]ccc23)cc1 [GSK977620]	0	0	5	30	11	0	76	44	88	18	16	15	7	0	26	30	74	71	28	69
CC(=O)Nc1cn2nc(Oc3cccc(NC(=O)c4cccc(C(F)(F)F)c4)c3)ccc2n1	3	0	41	0	0	0	0	1	6	20	24	9	98.3	100	0	1	0	0	11	0
Cc1cc(-c2ccnc(Nc3cccc(C#N)c3)n2)cc(C)c1O [GSK1440913]	17	12	55	40	46	4	20	9	5	8	10	61	0	23	46	22	0	96.8	45	46
CCNC(=O)/C=C/c1n[nH]c2cc(Sc3ccccc3C(=O)NC)ccc12	13	0	13	24	0	6	13	8	15	0	11	30	0	0	9	3	3	49	0	21
O=C(Nc1n[nH]c2cc(-c3cccs3)ccc12)C1CC1 [SB-731284]	0	0	0	62	80	45	12	2	3	12	3	0	10	23	26	0	0	14	12	15
CN(C)c1ncnc2nc[nH]c12 [SKF-31736]	3	0	0	0	5	36	7	3	20	32	0	0	0	35	12	0	2	0	0	0
CN(c1ccc(F)c(NC(=O)c2cccc(OC(C)(C)C#N)c2Cl)c1)c1ccc2nc(NC(=O)C3CC3)sc2n1	0	12	0	35	10	13	4	0	4	0	0	0	100	97	2	14	0	0	0	0
COC(=O)Nc1nc2ccc(Oc3ccc(CC(=O)Nc4cc(C(F)(F)F)ccc4F)cc3)cc2[nH]1 [GW680903]	0	0	14	0	0	0	0	0	0	11	0	0	100	97.4	30	0	0	54	0	13
COc1cc(Nc2nccc(N3CCC(NS(=O)(=O)c4ccc(NC(C)=O)cc4)CC3)n2)cc(OC)c1OC [GSK1379825]	0	0	0	8	2	0	0	0	8	0	1	0	0	14	76	83	0	0	0	25
CC(C)c1nc(-c2ccc(F)c(NS(=O)(=O)c3c(F)cccc3F)c2)c(-c2ccnc(Nc3ccc(N4CCOCC4)nc3)n2)s1 [GSK1804250]	7	4	12	10	0	30	14	5	20	12	0	30	82	56	68	26	6	15	0	7
Cc1ccc(C)c(NC(=O)Nc2ccc(C)c(-c3ccc(C(=O)Nc4ccncc4)cc3)c2)c1 [GSK1398473]	3	15	32	15	0	0	26	0	2	13	0	13	99.8	72	0	1	4	0	0	36
Cn1cc(-c2ccc3c(c2)CCN3C(=O)Cc2cc(F)cc(C(F)(F)F)c2)c2c(N)ncnc21 [GSK2635225]	22	12	15	2	0	0	21	6	19	3	0	0	100	85	23	0	0	0	0	4
Fc1cc(Cl)ccc1Nc1ccnc2cc(-c3ccc(CN4CCSCC4)o3)ccc12 [GW560106]	0	0	14	0	100	0	0	0	11	7	0	42	96.1	69	46	0	8	23	0	0
Cc1cccc(Nc2nc(NCCN)ncc2C(N)=O)c1 [GSK1292139]	6	0	26	34	29	0	52	25	38	16	0	0	0	20	62	60	14	58	68	2

— publication PMC5540273 (PLoS ONE, 2017)
